Only some compounds are listed: those with a hit (about 4% of all), similar ones and a draw of the others.
ADAM17 inh – ADAM17 inhibitors, primary screen, biochemical, QFRET; 370,000 tested, 0.83% active; inhibition, % at 6.95 µM; AID 720648, 2013; recombinant ADAM17, EDANS/DABCYL FRET peptide cleavage;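 active = inhibition above the mean of compounds lying between control limits plus 3 SD, set per campaign, cut at about 8.5% in these data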;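 note: 0% = DMSO-only wells as the low control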
FAS-TE inh – FAS thioesterase domain inhibitors, primary screen, biochemical, fluorescence intensity, uHTS. inhibition, % at 15 µM. recombinant FAS-TE, OMFH fluorogenic substrate, fluorescence endpoint. AID 602261, 2012. 360,000 tested, 0.67% active;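 active = compounds whose normalised, plate-corrected inhibition of enzyme fluorescence in the single-dose primary screen is 50% or more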;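 note: 0% = DMSO with enzyme and 100% = substrate without enzyme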
aDG glyco act – activators of alpha-DG glycosylation, primary screen, uHTS, Pro5-aDG cells, AlphaScreen; AID 624168, 2012; 360,000 tested, 0.22% active; alpha-DG glycosylation AlphaScreen (IIH6); 0% Pro5, 100% B10-LARGE cell signal; activation, % at 10 µM;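 active = activation of at least 8% versus controls, or a plate z-score of at least 8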;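 note: Pro5 are CHO cells carrying HIG-tagged alpha-DG that lacks glycosylation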
GRIN3A LBD mod – binders of NR3A ligand-binding domain, primary screen, biophysical, differential scanning fluorimetry, uHTS; Glutamate receptor ionotropic, NMDA 3A (GRIN3A) ligand-binding domain; NR3A LBD differential scanning fluorimetry, Tm shift; 0% = protein alone, 100% = glycine-bound protein; Tm shift relative to glycine control, % at 25 µM; 340,000 tested, 2.5% active; AID 1259313, 2017;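 active = melting temperature shift of at least 10% of the positive control shift, at one fixed dose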
ADAM10 inh – human ADAM10 inhibitors, primary screen, biochemical, QFRET, HTS. recombinant ADAM10, EDANS/DABCYL FRET peptide cleavage, 3 h. inhibition, % at 7 µM. 370,000 tested, 0.62% active. Disintegrin and metalloproteinase domain-containing protein 10 (Homo sapiens), O14672. AID 720582, 2013;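 active = inhibition above a per-campaign cutoff equal to the mean of compounds falling between control-based bounds plus 3 SD, cut at about 20% in these data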;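 note: 0% = DMSO wells while the 100% control is not disclosed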
Target sequence (O14672 214-748 limits assumed): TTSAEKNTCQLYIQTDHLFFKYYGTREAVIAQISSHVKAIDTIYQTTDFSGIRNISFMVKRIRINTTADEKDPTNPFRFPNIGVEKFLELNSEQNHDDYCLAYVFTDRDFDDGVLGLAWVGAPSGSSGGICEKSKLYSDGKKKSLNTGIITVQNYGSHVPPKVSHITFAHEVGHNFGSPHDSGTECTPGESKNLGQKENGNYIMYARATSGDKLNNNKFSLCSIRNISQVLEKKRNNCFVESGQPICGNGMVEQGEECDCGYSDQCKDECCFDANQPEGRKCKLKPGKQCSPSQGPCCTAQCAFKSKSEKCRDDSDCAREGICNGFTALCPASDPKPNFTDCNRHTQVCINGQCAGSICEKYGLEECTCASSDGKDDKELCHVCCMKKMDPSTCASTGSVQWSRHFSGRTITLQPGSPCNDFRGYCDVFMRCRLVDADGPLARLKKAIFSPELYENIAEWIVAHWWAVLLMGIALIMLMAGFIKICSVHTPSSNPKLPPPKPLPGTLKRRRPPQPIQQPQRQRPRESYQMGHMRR
FAS-TE conf – FAS thioesterase domain inhibitors, confirmation, biochemical, fluorescence intensity, single concentration | shares compounds with FAS-TE inh | recombinant FAS-TE, OMFH fluorogenic substrate | inhibition, % at 15 µM | 2,300 tested, 45% active | AID 624325, 2012;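 active = compounds inhibiting the enzyme by at least 50% at 15 µM in any one of the replicates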;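 note: 0% = enzyme with DMSO only and 100% = wells lacking enzyme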
* hit, by the source's call; . = no result given.

SMILES | ADAM17 inh | FAS-TE inh | aDG glyco act | GRIN3A LBD mod | ADAM10 inh | FAS-TE conf
Cc1ccc(-c2nnc(Nc3ccc4c(c3)OCO4)c3ccccc23)cc1S(=O)(=O)NC(C)C | 2.6 | 50.6* | 0.2 | -2.2 | -2.1 | 15.3
O=C1OCCN1C(=O)[C@H]1[C@H](c2ccc(Cl)cc2)C(c2cccc(Cl)c2)=NN1c1ccccc1 | . | 94.1* | 0.6 | 17.0* | . | 7.4
Cc1ccc(S(=O)(=O)N2CCN(C(=O)COC(=O)c3cc([N+](=O)[O-])ccc3NCCO)CC2)c(C)c1 | -1.9 | 71.0* | -0.1 | -7.2 | -4.9 | 73.7*
O=C(COC(=O)c1cc([N+](=O)[O-])ccc1NCCO)c1ccccc1 | 6.1 | 59.3* | 0.2 | -19.7 | 9.8 | 67.8*
CC1(C)CC[C@]2(C(=O)n3ccnc3)CC[C@]3(C)[C@H](C(=O)C=C4[C@@]5(C)C=C(C#N)C(=O)C(C)(C)[C@@H]5CC[C@]43C)[C@@H]2C1 | -2.5 | 96.2* | -0.4 | -0.2 | 4.4 | 68.5*
Cc1cccc(OCC(=O)N/N=C/c2cc([N+](=O)[O-])ccc2N2CCOCC2)c1 | 1.0 | 66.1* | -0.2 | -17.7 | -1.9 | 57.0*
O=C(COC(=O)c1cc([N+](=O)[O-])ccc1NCCO)NCc1cccs1 | -0.9 | 73.0* | -0.3 | -0.4 | -8.0 | 77.6*
CCC1CCCCN1S(=O)(=O)c1ccc(NC(=O)c2nc(S(C)(=O)=O)ncc2Cl)cc1 (configuration not stated) | -4.3 | 59.6* | -0.7 | -7.6 | -7.9 | 65.8*
O=C1[C@H]2[C@@H](c3ccc(F)cc3)N3C(=O)N(c4cccc(F)c4)C(=O)[C@@]3(Cc3ccc(Cl)cc3)[C@H]2C(=O)N1C1CCCCC1 | -2.5 | 71.2* | 0.9 | 9.6 | -2.4 | 28.4
CCOc1ccc(NS(=O)(=O)c2ccc3[nH]c(=O)cc(C(=O)O)c3c2)cc1 | 0.0 | -0.8 | 0.4 | 3.0 | 3.9 | .
O=[N+]([O-])c1ccc(Cl)c(/C=N/Nc2nc(N3CCOCC3)nc(N3CCOCC3)n2)c1 | -5.3 | 50.7* | 0.1 | 3.2 | 2.5 | 5.0
O=C(CSc1ncnc2c1cnn2-c1ccccc1)NC1CCCC1 | -3.2 | 60.9* | 0.7 | 1.1 | -4.5 | 54.9*
COc1cc(OC)c2ccc(=O)oc2c1C(CC(=O)N1CCN(c2ccccc2)CC1)c1ccc2c(c1)OCO2 (configuration not stated) | 1.4 | 50.6* | -0.3 | -1.1 | 0.2 | 25.1
COc1cc2c(cc1OC)[C@](C)(c1ccccc1)C[C@@H]2NCC=C(C)C | 0.5 | . | . | . | -5.7 | .
CC(C)NS(=O)(=O)c1ccc(OCC(=O)Nc2cccc(F)c2)cc1 | -0.7 | -0.1 | 0.3 | -2.4 | 6.0 | .
CN(C)S(=O)(=O)c1cccc(C(=O)NCCOC(=O)c2cc(F)c(F)cc2Cl)c1 | 0.8 | 3.5 | 0.0 | 2.0 | 2.9 | .
COc1cc(/C=C2/SC(=S)N(c3ccccc3)C2=O)ccc1Oc1nc(N2CCOCC2)nc(N2CCOCC2)n1 | 2.4 | 62.9* | -0.4 | -1.0 | 3.0 | -3.3
Cc1ccc(NC(=S)N2CCN(S(C)(=O)=O)CC2)cc1 | 0.4 | -3.8 | 0.6 | -0.7 | 7.4 | .
Cc1cccc(C)c1NC(=O)COC(=O)c1ccc2[nH]c3c(c2c1)CCCC3 | -4.9 | 0.7 | -0.2 | 6.0 | -9.8 | .
O=C(Nc1ccc(S(=O)(=O)Nc2ncccn2)cc1)c1ccccc1NS(=O)(=O)c1ccc(F)cc1 | -19.1 | -7.8 | 0.2 | -0.7 | -27.4 | .
CC(C)c1cccc(-c2csc(C(O)c3ccc(F)cc3)n2)c1 (configuration not stated) | 7.1 | 20.1 | 0.3 | . | 5.5 | .
CCOC(=O)C1CSCCS(=O)(=O)N1Cc1cc(F)ccc1Br (configuration not stated) | -1.1 | . | . | . | -8.5 | .
CN(C)S(=O)(=O)c1ccc(C(=O)NC2CCCc3ccccc32)cc1 (configuration not stated) | 1.3 | 3.1 | -0.2 | 1.5 | 7.1 | .
CCCCOc1ccc(S(=O)(=O)N2CCN(c3ccc(N4CCN(CC)CC4)nn3)CC2)cc1 | -19.9 | 59.8* | 2.4 | 1.2 | -78.0 | 29.2
CCn1c2ccccc2c2cc(NC(=O)c3ccc(C)c([N+](=O)[O-])c3)ccc21 | 2.1 | 52.2* | 0.4 | 7.1 | 8.5 | -1.9
SMILES | ADAM17 inh | FAS-TE inh | aDG glyco act | GRIN3A LBD mod | ADAM10 inh | FAS-TE conf
O=C(Nc1ccc2c(c1)OCO2)c1ccc2c(c1)OCO2 | -1.1 | -12.6 | -0.3 | -8.1 | 0.8 | .
CC[C@@]12C(=O)N(c3cccc(F)c3)C(=O)N1[C@H](c1ccc(Cl)cc1)[C@@H]1C(=O)N(C3CCCCC3)C(=O)[C@@H]12 | 3.9 | 66.6* | 0.4 | -2.4 | 5.9 | 22.1
COc1ccc(NC2=Nc3ccccc3N3C2=Nc2c(c(C)nn2-c2ccc(C)cc2)C3c2cccnc2)cc1 (configuration not stated) | 0.2 | 69.7* | 0.0 | 7.9 | 6.9 | 8.9
CCCOc1ccc(-c2c(C(=O)N/N=C/c3ccc(OCC)cc3)nnn2-c2nonc2N)cc1 | -0.8 | 3.1 | -0.1 | 5.4 | -3.9 | .
COc1ccc(Cc2nc3c4c(ncn3n2)Oc2ccc3ccccc3c2C4c2ccc(OC)c(OC)c2)cc1 (configuration not stated) | -4.0 | 59.4* | -0.5 | -1.2 | -13.5 | 18.6
O=S(=O)(c1ccc2ccccc2c1)N(CC1CO1)c1ccccc1 (configuration not stated) | 3.7 | 9.2 | -0.1 | 2.1 | -1.0 | .
CCOc1ccc(S(=O)(=O)c2c(C(=O)c3ccccc3)cnc3cc4c(cc23)OCCO4)cc1 | -15.7 | 80.3* | -0.1 | 0.2 | -47.3 | 40.4
CCOC(=O)Nc1sc(=S)n(C)c1C | -5.2 | -7.5 | 0.1 | 3.3 | 4.0 | .
Cn1c(N2CCN(C(=O)Nc3ccc(C(F)(F)F)cc3)CC2)nc2ccccc21 | -4.4 | 0.0 | 1.1 | -2.6 | 3.5 | .
